Experimental data: PubChem BioAssay AID1851 (National Center for Advancing Translational Sciences (NCATS), 2009)
About 5,800 (36%) of roughly 16,000 compounds were called active. Inconclusive results (about 23%) are left out. Some of the results follow. Values without a mark were called inactive. Calls come from the whole dose curve; as a rule, active = well fitted curve in the direction sought with a large enough effect; inconclusive = small, poorly fitted or top-dose-only effect, or effect the other way; inactive = no such curve, though single readings can be large or run the other way.

Target: Cytochrome P450 2C19 (Homo sapiens) (UniProt P33261)
Sequence (P33261 whole entry, looked up): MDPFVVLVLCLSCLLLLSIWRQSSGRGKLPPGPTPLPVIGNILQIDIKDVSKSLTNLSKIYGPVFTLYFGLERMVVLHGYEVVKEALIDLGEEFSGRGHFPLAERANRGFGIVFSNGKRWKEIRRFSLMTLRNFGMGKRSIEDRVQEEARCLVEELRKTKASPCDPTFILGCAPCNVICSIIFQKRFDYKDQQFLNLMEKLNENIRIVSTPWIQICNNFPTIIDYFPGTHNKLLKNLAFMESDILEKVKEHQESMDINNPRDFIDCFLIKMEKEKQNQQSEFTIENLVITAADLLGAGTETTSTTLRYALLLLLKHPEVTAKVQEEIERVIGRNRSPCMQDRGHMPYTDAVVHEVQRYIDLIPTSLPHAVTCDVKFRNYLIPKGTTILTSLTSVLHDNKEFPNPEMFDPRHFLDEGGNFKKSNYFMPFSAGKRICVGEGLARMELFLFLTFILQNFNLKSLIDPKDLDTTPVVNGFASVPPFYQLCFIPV
Test: Cytochrome panel assay with activity outcomes
Settings: recombinant CYP, pro-luciferin dealkylation, luminescence, p450-cyp2c19; series mostly up to 57.1 µM
% is set by controls: 0 for no effect and ±100 for the full control effect.

| Structure (SMILES) | AC50 | activity, negative = inhibition |
| --- | --- | --- |
| Cc1cccc(CNc2ncnc3ccc(-c4cccc(C#N)c4)cc23)c1 | inactive |  |
| CC(C)CN1CCCC2(CCN(C(=O)c3cc(C(F)(F)F)cc(C(F)(F)F)c3)CC2)C1 | inactive |  |
| Cc1sc2nc(C3CC3)nc(SCC(=O)N3CC(=O)Nc4ccccc43)c2c1C | 3.98 µM (active) |  |
| CC(=O)Nc1nc2ccccc2n1Cc1ccccc1 | 22.4 µM (active) |  |
| CCOc1ccc(-c2c[n+](=O)c3c(n2[O-])CCCC3)c(OCC)c1 | inactive |  |
| CCOC(=O)c1sc(=S)n(-c2cccc(C(F)(F)F)c2)c1SC | 1.26 µM (active) |  |
| Nc1c(-c2cccs2)cnn1-c1nc(-c2ccc(F)cc2)cs1 | inactive |  |
| O=C(Nc1cccc2ccccc12)c1cn(-c2ccccc2)nc1-c1cccs1 | 6.31 µM (active) |  |
| CC(=O)NCCNc1ncnc2ccc(-c3c(C)noc3C)cc12 | inactive |  |
| CC[C@H](C)[C@@H]1O[C@]2(CC[C@@H]1C)C[C@H]1C[C@H](CC=C(C)[C@@H](O[C@@H]3C[C@H](OC)[C@H](O[C@@H]4C[C@H](OC)[C@H](O)[C@H](C)O4)[C@H](C)O3)[C@@H](C)C=CC=C3CO[C@@H]4[C@@H](O)C(C)=C[C@@H](C(=O)O1)[C@]34O)O2 |  | 33.6% [at 25.6 µM] |
| O=C(N/N=C/c1cc([N+](=O)[O-])ccc1N1CCNCC1)c1ccc([N+](=O)[O-])cc1 | inactive |  |
| CCCCCCCCC(=O)N/N=C/c1ccccn1 | 5.01 µM (active) |  |
| COC(=O)C1=C(C)NC(C)=C([N+](=O)[O-])[C@@H]1c1ccccc1C(F)(F)F | 0.126 µM (active) |  |
| CN(C)c1ccc(-c2ccc3ncnc(NC4CC4)c3c2)cc1 | inactive |  |
| CC(=O)OCC1=C(C(=O)O)N2C(=O)[C@@H](NC(=O)Cc3cccs3)[C@@H]2SC1 | inactive |  |
| OC[C@@H]1O[C@@H](n2cnc3c(NC4CCCC4)ncnc32)[C@@H](O)[C@H]1O | inactive |  |
| O=C(O)c1ccc(Nc2ccnc3cc(Cl)ccc23)cc1O |  | -17.2% [at 11.4 µM] |
| N#Cc1ccc(C(c2nnnn2C2CCCC2)N2CCC(Cc3ccccc3)CC2)cc1 (stereo unspecified) | 3.55 µM (active) |  |
| COc1ccc2[nH]cc(CCNc3ncncc3-c3ccccc3Cl)c2c1 | 0.0631 µM (active) |  |
| CCN(CC)CCOC(=O)c1ccc(N)cc1 | inactive |  |
| CC1(C)OC(=O)NC1=O |  | 24.8% [at 25.6 µM] |
| CC(=O)OC[C@@H]1O[C@H](C/C=N\OC[C@@H](C)[C@H](OCc2ccccc2)C(C)C)C=C[C@@H]1OC(C)=O |  | -16.1% [at 11.4 µM] |
| COc1cc(OC)nc(NC(C)=O)n1 | inactive |  |

| Structure (SMILES) | AC50 | activity, negative = inhibition |
| --- | --- | --- |
| O=C(CNCCO)N1CCc2ccccc21 | inactive |  |
| c1ccc(-c2nc3ccccn3c2NCc2ccc3c(c2)OCO3)cc1 | 0.316 µM (active) |  |
| COc1ccccc1OCCn1cc(C(=O)c2ccco2)c2ccccc21 | 1 µM (active) |  |
| COc1ccc(C(=O)n2c(SC)nc3cc4c(cc32)OCCO4)cc1 | 10 µM (active) |  |
| O=C1c2ccccc2-c2n[nH]c3cccc1c23 | inactive |  |
| CCCCNN |  | -44.3% [at 11.4 µM] |
| C[C@H](NCCC(c1ccccc1)c1ccccc1)c1ccccc1 | 5.01 µM (active) |  |
| O=C(O)CN(CCN(CC(=O)O)CC(=O)O)CC(=O)O.[Mn] |  | -2.62% [at 11.4 µM] |
| CC(C)(C)N1C(=O)[C@H]2[C@@H]3[C@H](O)C=CC(=O)[C@H]3CC[C@H]2C1=O |  | 23.7% [at 11.4 µM] |
| O=C1CC(SC(=Nc2ccccc2)Nc2ccccc2)C(=O)N1c1cccc(Cl)c1 (stereo unspecified) | 2.24 µM (active) |  |
| CC(C)(C)[C@@]1(O)CCN2C[C@@H]3c4ccccc4CCc4cccc(c43)[C@@H]2C1 | inactive |  |
| O=C(N/N=C/c1ccc(Cl)cc1)Nc1ccccc1 | 11.2 µM (active) |  |
| Cc1c2c(nc3ccccc13)-c1cccc(=O)n1C2 | inactive |  |
| O=C(O)c1ccc(CSc2nc3ccccc3o2)cc1 | 35.5 µM (active) |  |
| COc1ccc(Oc2ncc3ncc(=O)n(C[C@H]4CCCO4)c3n2)cc1 | inactive |  |
| N#Cc1c(SCC(N)=O)nsc1SCc1ccccc1Cl | 1.12 µM (active) |  |
| CC1CCCCN1c1cc(C#N)c(C#N)cc1[N+](=O)[O-] (stereo unspecified) | 4.47 µM (active) |  |
| O=S(=O)(Nc1ccc2oc(-c3ccccc3)nc2c1)c1ccccc1 | 0.631 µM (active) |  |
| COCC(=O)N1CCN(c2ccc([N+](=O)[O-])cc2)CC1 | inactive |  |
| C=N[C@H](C(=O)N[C@@H]1C(=O)N2[C@@H]1SC(C)(C)[C@@H]2C(=O)O)c1ccccc1 | inactive |  |
| OC(CN1CCCCC1)CN1CCCCC1 | inactive |  |
| CN(C)c1ccc(-c2cncnc2NCc2cccs2)cc1 | 0.631 µM (active) |  |
| Cc1cc(CNC(=O)[C@@H]2C[C@H]2[C@@H](NP(=O)(c2ccccc2)c2ccccc2)c2ccccc2)nn1C | inactive |  |

| Structure (SMILES) | AC50 | activity, negative = inhibition |
| --- | --- | --- |
| CNc1cc(CS(=O)c2ccccc2)nc(-c2ccccc2)n1 (stereo unspecified) | 1.41 µM (active) |  |
| Brc1ccc([C@H]2CN3CCSC3=N2)cc1 | inactive |  |
| COC(=O)Cn1c(=O)c2c(nc(Br)n2Cc2ccccc2Cl)n(C)c1=O | 0.891 µM (active) |  |
| O=C(c1ccco1)N1CCC2(CC1)CCN(c1ccccc1)CC2 | inactive |  |
| Cc1cc2nc(CCN(C(=S)NCC(C)C)C3CCCC3)[nH]c2cc1C | 2.24 µM (active) |  |
| O=S(=O)(NCc1cc(-c2ccc(Cl)cc2)no1)c1ccc(Cl)cc1 | 1.58 µM (active) |  |
| Cc1ccccc1CN1C2=NCCN2C(=O)C2=C1CCN(Cc1ccccc1)C2 |  | 10.2% [at 11.4 µM] |
| CCn1c(SCC(=O)NC2CCCc3ccccc32)nnc1-c1cccs1 (stereo unspecified) | 7.94 µM (active) |  |
| Cc1ccc(CN2CC34C=CC(O3)C(C(=O)NCc3ccc5c(c3)OCO5)C4C2=O)cc1 (stereo unspecified) | 15.8 µM (active) |  |
| Cc1cc(=O)oc2cc(O)ccc12 |  | 37.5% [at 25.6 µM] |
| Cc1nn(C)c(Cl)c1NC(=O)OCc1ccc(F)cc1 | 7.08 µM (active) |  |
| Nc1nc(Br)c2ccccc2c1-c1ccc(F)cc1 | 2.82 µM (active) |  |
| O=C(O)Cc1c(O)ccc2ccccc12 |  | 33.5% [at 11.4 µM] |
| Nc1ccccc1SCc1csc(-c2ccc(Cl)cc2)n1 | 0.501 µM (active) |  |
| COc1ccc(C(=O)Nc2cc(OC)cc(OC)c2)cc1 | 2.51 µM (active) |  |
| CC(C)(C)OC(=O)N1CCCC1C(=O)NCCc1ccccc1 (stereo unspecified) | 6.31 µM (active) |  |
| O=C(O)[C@@H](O)[C@@H](O)[C@@H](O)[C@@H](O)C(=O)O (tested in a mixture with another compound) |  | 9.98% [at 25.6 µM] |
| CCOc1ccc(CN(C(=O)c2oc3ccccc3c2C)C2CCS(=O)(=O)C2)cc1 (stereo unspecified) | 1.41 µM (active) |  |
| Cc1ccccc1-n1c(=O)cc(N2CC(C)OC(C)C2)[nH]c1=O (stereo unspecified) | inactive |  |
| COc1ccc(Nc2nc(N)nc(CSc3n[nH]c(-c4ccccc4)n3)n2)cc1 | 10 µM (active) |  |
| CN1[C@@H]2CC[C@H]1CC(OC(c1ccccc1)c1ccccc1)C2 (stereo partly specified) | inactive |  |
| O=[N+]([O-])c1ccc(/C=N/n2c(COc3ccccc3)n[nH]c2=S)cc1 | 11.2 µM (active) |  |
| O=c1ccc(NS(=O)(=O)c2ccccc2)cn1Cc1ccc(Cl)c(Cl)c1 | 0.2 µM (active) |  |

| Structure (SMILES) | AC50 | activity, negative = inhibition |
| --- | --- | --- |
| C/C(=N\NC(=S)Nc1ccc(F)cc1)C1CC1 | 0.562 µM (active) |  |
| NC(N)=Nc1nc(CCN2C(=O)c3ccccc3C2=O)cs1 | 2.82 µM (active) |  |
| COc1ccc(CC(=O)NC(=S)Nc2ccc(S(=O)(=O)NC(C)(C)C)cc2)cc1 | 25.1 µM (active) |  |
| C/C(CC(=O)Nc1cc(C)ccn1)=N\NC(=O)COc1cccc(C)c1 | 25.1 µM (active) |  |
| O=C(N/N=C/c1ccc2c(c1)OCO2)/C(=C/c1ccc2c(c1)OCO2)NC(=O)c1ccccc1 | 14.1 µM (active) |  |
| CN(C)CN1CSC(=S)N(CN(C)C)C1 | 3.16 µM (active) |  |
| O=C(Cc1csc(Nc2nc(=S)[nH]c3ccccc23)n1)NCc1cccc(Cl)c1 | 0.794 µM (active) |  |
| CC(C)(C(=O)c1cccnc1)c1cccnc1 | inactive |  |
| c1ccc(Cc2nnc(Sc3ccccc3)c3ccccc23)cc1 | 5.01 µM (active) |  |
| O=C(OCC#CCSc1nnc(-c2cccc3ccccc23)o1)c1ccco1 | 3.16 µM (active) |  |
| CCCCC1(C)Nc2ccccc2-c2nc3ccccc3n21 (stereo unspecified) | 0.708 µM (active) |  |
| CS(=O)(=O)N1CCC2(CCN(C(=O)Nc3cccc(F)c3)CC2)CC1 | inactive |  |
| O=C(N/N=C1/C[C@@H](O)[C@@H](O)[C@@H]2[C@@H]3C(=O)N(Cc4ccccc4)C(=O)[C@H]3CC[C@@H]12)OCc1ccccc1 |  | 9.42% [at 11.4 µM] |
| CC/C=C\CC[C@H](OC(=O)c1ccc(Br)cc1)C1=CCCCC1=O | 2 µM (active) |  |
| O=C(c1ccco1)N1CCN(c2cc(=O)n(C3CCCCC3)c(=O)[nH]2)CC1 | inactive |  |
| COc1ccc2c(Cl)c(-c3nnco3)sc2c1 | 7.94 µM (active) |  |
| CSc1cccc(NC(=O)Nc2ccc(Cl)cc2)c1 | 2 µM (active) |  |
| CC(=O)[C@@]1(O)CC[C@H]2[C@H]3C[C@@H](C)C4=CC(=O)C=C[C@]4(C)[C@@]3(F)[C@@H](O)C[C@]21C | inactive |  |
| N[C@@H](C(=O)O)c1ccc(P(=O)(O)O)cc1 | 15.8 µM (active) |  |
| CCn1ccnc1C[C@@H]1COc2ccccc2O1 | 10 µM (active) |  |
| CC(C)CNC(=O)c1ccc(COc2ccc(Cl)cc2Cl)o1 | 10 µM (active) |  |
| CCC(=O)O[C@@]1(C(=O)SCF)[C@@H](C)C[C@H]2[C@@H]3C[C@@H](F)C4=CC(=O)C=C[C@@]4(C)[C@]3(F)[C@@H](O)C[C@]21C |  | -19.8% [at 25.6 µM] |
